# Source: PubChem BioAssay AID463173 (ICCB-Longwood Screening Facility, Harvard Medical School, 2010)
# The campaign covered roughly 52,000 compounds. About 4,300 (8.3%) were called active. Cut-off read from the data, not from the text of the source: active = survival mostly below about 52% (no sharp cut-off); inactive = mostly above about 56%. This excerpt belongs to a sample that is enriched for actives.
# System: DeltatarO mutant
# Assay: S. aureus survival, RN4220 and DeltatarO strains – OD600, teichoic acid synthesis inhibitors, primary screen (AID 463173)
# Conditions: S. aureus RN4220 wild type/DeltatarO growth, OD600, 18 h, hits give low values, screened at 18.75 µg/mL (by protocol)
row,Compound,survival
1,O=C(/C=C/c1ccccc1)Nc1cc(-c2nc3cc(Cl)ccc3o2)ccc1Cl,46% (active)
2,Cc1ccc([N+](=O)[O-])c(Oc2ncnc3c2oc2ccccc23)c1,101% (inactive)
3,O=C(Nc1ccc2oc(-c3ccc(O)c(Br)c3)nc2c1)c1cc2ccccc2o1,49% (inactive)
4,N#CC(C#N)=Cc1ccc(-c2ccc3c(c2)COC3=O)o1,90% (inactive)
5,O=C1CC(c2nc3ccccc3n2CCCCOc2ccccc2)CN1c1ccccc1Cl (centres undefined),58% (inactive)
6,CCCC(=O)Nc1cccc(-c2nc3cc(C)c(C)cc3o2)c1C,57% (inactive)
7,CCCCOC(=O)c1ccc(NC(=O)/C(C#N)=C/c2ccc(-c3ccccc3)o2)cc1,32% (active)
8,Cc1ccc2nc(-c3cccc(NC(=O)c4cccc5c(Cl)cccc45)c3)oc2c1,110% (inactive)
9,CCCC(=O)N(c1ccc2oc3c(c2c1)CCCC3)S(=O)(=O)c1cc(C)ccc1C,35% (active)
10,COc1cccc(Cn2c(=O)n(CC3CCC(C(=O)N4CCOCC4)CC3)c(=O)c3sccc32)c1 (centres undefined),124% (inactive)
11,COc1ccc(-c2c3c(=O)n(C)c(=O)n(C)c3cn2-c2cccc(N)c2)cc1,79% (inactive)
12,COC(=O)c1ccccc1NC(=O)Cn1nc(C(F)(F)F)c2c1CCCC2,5% (active)
13,Cc1cccc(CN2CCN(CC(=O)NCc3ccc(Cl)cc3)C2=O)c1,72% (inactive)
14,Cc1cn(C(=O)c2ccccc2)c(=O)[nH]c1=O,57% (active)
15,CCc1ccc(NCc2cc3cc4c(cc3n(CC(=O)Nc3ccccc3Cl)c2=O)OCO4)cc1,73% (inactive)
16,CCOc1ccc(CCNC(=O)CCCc2nnc3n(CCCOC)c(=O)c4sccc4n23)cc1,91% (inactive)
17,COc1ccccc1-c1cc(C(F)(F)F)nc(S(=O)(=O)CCCC(=O)Nc2ccccc2F)n1,70% (inactive)
18,COc1ccccc1C(=O)Nc1cccc(C(=O)OCc2cc(=O)n3c4c(sc3n2)CCCC4)c1,92% (inactive)
19,COc1ccc(C2C=C(c3ccc(Cl)c(Cl)c3)Nc3ncnn32)cc1 (centres undefined),6% (active)
20,COC(=O)CN1C(C(=O)c2ccccc2)=C(OC(=O)c2ccccc2)c2ccccc2S1(=O)=O,49% (inactive)
21,COc1ccc(N2CCN(S(=O)(=O)CCNC(=O)c3ccc(C(F)(F)F)cc3)CC2)cc1,99% (inactive)
22,Cc1ccc(C)c(N2CCN(CCCNC(=O)c3ccc4nc(N5CCCCC5)sc4c3)CC2)c1,71% (inactive)
23,COc1ccc(CNc2nc3c(c(=O)n(C)c(=O)n3C)n2Cc2ccccc2Cl)cc1,65% (inactive)

row,Compound,survival
1,Cc1cccc(C)c1OCc1nc2c3cnn(-c4ccccc4Br)c3ncn2n1,69% (inactive)
2,CC(C)c1ccc(OCC(=O)Nc2cc(-c3nc4ncccc4o3)ccc2Cl)cc1,150% (inactive)
3,COC(=O)c1sc(-c2ccccc2)cc1NC(=O)Nc1ccc(Cl)cc1,11% (active)
4,CCc1ccc(C2N=C(N)Nc3nc4ccccc4n32)cc1 (centres undefined),137% (inactive)
5,COc1ccc(NC(=O)c2[nH]nc3c2CSc2ccccc2-3)c(OC)c1,49% (inactive)
6,COc1ccc(S(=O)(=O)Nc2cc(-c3cn4ccccc4n3)ccc2C)cc1,102% (inactive)
7,CCC(=O)N1c2ccc(S(=O)(=O)CCC(=O)NCc3cccc(OC)c3)cc2CC1C (centres undefined),102% (inactive)
8,O=C(NCc1ccccc1)c1ccc(CSc2nc3cccnc3n2Cc2cccc(F)c2)cc1,101% (inactive)
9,Cc1ccc2[nH]c(=O)c(CN(C(=O)c3cccc(Cl)c3)C(C)(C)C)cc2c1,94% (inactive)
10,Cc1ccc(Cl)cc1N1CCN(CCNC(=O)Nc2ccccc2Cl)CC1,77% (inactive)
11,COC(=O)c1ccc(NC(=O)c2nn(C)c3c2CS(=O)(=O)c2ccccc2-3)cc1,81% (inactive)
12,COc1cc(OC)c(NC(=O)C(C)n2nc(-c3ccc(C)c(C)c3)ccc2=O)cc1Cl (centres undefined),64% (inactive)
13,COCCCNc1ncnc2c1cnn2-c1ccc(F)cc1,86% (inactive)
14,CC(=O)c1cccc(NC(=O)c2ccc(Cl)c(S(=O)(=O)N3CCOCC3)c2)c1,73% (inactive)
15,CN1CCN(S(=O)(=O)c2ccc(Br)c3ccccc23)CC1,99% (inactive)
16,O=C(CCn1cnc2onc(-c3ccc(F)cc3)c2c1=O)N1CCN(c2ccccc2F)CC1,-4% (active)
17,CCCn1c(-c2cccc(Br)c2)nc2ccccc21,-4% (active)
18,Cc1ccc(-c2nnc(Nc3cccc(Cl)c3)c3ccccc23)cc1S(=O)(=O)N1CCN(C)CC1,87% (inactive)
19,CCOc1ccc(C(=O)NCCc2sc(-c3ccc(C)cc3)nc2C)cc1,-1% (active)
20,Cc1ccc(-n2nnc(-c3nsc(NC(=O)c4cccc(Cl)c4)n3)c2C)cc1C,76% (inactive)
21,COc1ccc(CCn2c(=O)c3cccnc3n(CC(=O)Nc3ccc(C)cc3C)c2=O)cc1OC,78% (inactive)
22,O=C(CSc1nc2ccccc2nc1Cc1ccc(F)cc1)Nc1ccc2c(c1)OCO2,52% (active)
23,CN1C(=O)C(=C(C#N)C#N)c2cc(Br)ccc21,98% (inactive)

row,Compound,survival
1,Cc1cc(C)c(Cn2c(=O)n(-c3ccccc3Cl)c(=O)c3c(C)c(C(=O)N(C)C)sc32)c(C)c1,86% (inactive)
2,CCc1ccccc1N(CC)C(=O)c1cc2c(s1)-c1ccccc1SC2,-1% (active)
3,Cc1cc2nc(-c3ccc(NC(=O)c4ccccc4F)cc3)oc2cc1C,66% (inactive)
4,Cc1csc2nc(COC(=O)c3cccc(NC(=O)COc4ccccc4Cl)c3)cc(=O)n12,88% (inactive)
5,CCn1c2ccccc2c2cc(CN3CCN(Cc4ccccc4F)CC3)ccc21,7% (active)
6,Cc1cccn2c(=O)c(/C=C(\C#N)c3nc4ccccc4n3C)c(Oc3ccc(Br)cc3)nc12,69% (inactive)
7,CCN(CC)CCCNC(=O)c1ccc2c(=O)n(CCc3ccccc3)c(=O)[nH]c2c1,82% (inactive)
8,O=C(C1CCC(CNS(=O)(=O)c2ccc(Br)s2)CC1)N1CCN(c2ccc(F)cc2)CC1 (centres undefined),74% (inactive)
9,Cc1ccc(NC(=O)[C@H](Cc2ccccc2)N2Cc3ccccc3C2=O)cc1F,84% (inactive)
10,Cc1ccc(NC(=O)c2sc3nc(-c4ccncc4)ccc3c2N)cc1,131% (inactive)
11,COc1ccc(CCNS(=O)(=O)c2c(C)nc3sccn3c2=O)cc1OC,64% (inactive)
12,COc1ccc(C2C=C(c3ccccc3)Nc3nc(NC(C)=O)nn32)cc1 (centres undefined),53% (inactive)
13,CC1(C)CC(NC(=O)CCCC(=O)O)CC(C)(C)N1,81% (inactive)
14,CCC1CCCCN1C(=O)Cn1c(=O)n(CCCCCC(=O)NCc2ccccc2)c(=O)c2sccc21 (centres undefined),69% (inactive)
15,CCOc1ccc2c(c1)NC(c1cccs1)=NC(c1ccc(F)cc1)=N2,50% (inactive)
16,O=C(CN1CCC(NC(=O)NC2CCCCC2)CC1)Nc1cccc(I)c1,100% (inactive)
17,CCOc1ccc(NC(=O)c2cc3c(s2)-c2ccccc2OC3)cc1,95% (inactive)
18,CCOc1ccccc1NC(=O)Cn1c(=O)n(CC(=O)NCc2ccccc2Cl)c(=O)c2sccc21,154% (inactive)
19,CC(C)CCNC(=O)c1cc2sccc2n1Cc1ccc(F)cc1,87% (inactive)
20,CC(=O)Nc1ccc(/C=C/c2nc(-c3ccccc3O)n(-c3ccccc3)n2)cc1,84% (inactive)
21,COCCNC(=O)CSc1cn(CC(=O)N2CCCCCC2)c2ccccc12,73% (inactive)
22,O=C(/C=C/c1ccccc1)Nc1cc(-c2nc3ccccc3o2)ccc1Cl,59% (inactive)
23,COc1ccccc1CNC(=O)CCNS(=O)(=O)c1ccc2c(c1)CCCC(=O)N2,60% (inactive)

row,Compound,survival
1,Cc1noc2ncnc(N3CCCC(C(=O)Nc4cccc(C(F)(F)F)c4)C3)c12 (centres undefined),93% (inactive)
2,Cc1ccc(C2C=C(c3ccccc3)Nc3nc(NS(=O)(=O)c4ccccc4)nn32)cc1 (centres undefined),68% (inactive)
3,Cc1nnc(NC(=O)c2nc(SC(C)C)ncc2Cl)s1,72% (inactive)
4,Cc1cccc(C(=O)Nc2ccc(N3CCC(CCN4CCOCC4)CC3)c(C(=O)O)c2)c1,66% (inactive)
5,Cc1cc(Cl)ccc1NC(=O)Cn1nnc2sc(-c3ccccc3)cc2c1=O,106% (inactive)
6,COc1ccc(CC(C(=O)O)c2ccccc2)cc1 (centres undefined),65% (inactive)
7,O=c1c2oc3ccccc3c2n(Cc2ccccc2)c(=O)n1Cc1ccco1,95% (inactive)
8,Cc1ccc(NC(=O)C2CCC(CNS(=O)(=O)c3cccc4nsnc34)CC2)c(C)c1 (centres undefined),95% (inactive)
9,Cc1ccc(CN(Cc2ccco2)C(=O)c2oc3ccc(C)cc3c2C)cc1,54% (inactive)
10,Fc1ccc(Nc2c(-c3ccccn3)nc3ccc(Cl)cn23)cc1,65% (inactive)
11,COc1ccc(-c2noc(CC(=O)N(C)c3ccccc3F)n2)cc1,87% (inactive)
12,COC(=O)c1ccc(NS(=O)(=O)c2c(C)nc3sccn3c2=O)cc1,72% (active)
13,CC1CCN(S(=O)(=O)c2ccc3c(c2)N(CC(=O)NCC(C)c2ccccc2)C(=O)CO3)CC1 (centres undefined),64% (inactive)
14,CCCC(=O)Nc1cccc(-c2nc3ncccc3o2)c1,66% (inactive)
15,COc1ccc(-n2c(SCC(=O)Nc3cc(C)cc(C)c3)nc3c(oc4ccccc43)c2=O)cc1,70% (inactive)
16,COc1ccccc1C(=O)N1CCC(c2noc(-c3ccc(S(=O)(=O)N4CCCC4)cc3)n2)CC1,98% (inactive)
17,CCCCN(CC)Cc1ccc(CNS(=O)(=O)c2cc3c(cc2Cl)NC(=O)CO3)o1,0% (active)
18,CCN(CC)c1ccc(NC(=O)CCS(=O)(=O)c2cccc3nsnc23)c(C)c1,44% (active)
19,COC(=O)c1scc(-c2ccc(C)cc2)c1S(=O)(=O)N1CCN(c2ccc(F)cc2)CC1,-4% (active)
20,CC(C)OC(=O)CSc1nnc(-c2ccccc2)n1Cc1ccco1,87% (inactive)
